In PubChem BioAssay AID1159580 (chemical genetic matrix, 2015):
In all, about 5,500 compounds went through this assay and about 2,000 (36%) were called active. Inconclusive results (about 18%) are left out. Cut-off read from the data, not from the text of the source: active = normalized growth mostly below about 0.91 (no sharp cut-off); inconclusive = no clear call, values can overlap the other calls; inactive = mostly above about 0.92. Some of the results follow.

Assay: chemical genetic growth profiling, strain panel (AID 1159580);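 note: tested at 20 µM; growth read once vehicle control cultures reached saturation at 30 °C; 1 = growth at the plate median or of vehicle wells; lower values mean less growth of the strain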
Conditions: S. cerevisiae deletion strains, growth OD

Measured: normalized growth

CC(=O)c1ccc(Sc2ccccc2)c([N+](=O)[O-])c1
active: locus YAR019C, strain CDC15, hits give low values 0.877 | locus YBL105C, strain PKC1, hits give low values 0.878 | locus YBR135W, strain CKS1, hits give low values 0.864 | locus YBR136W, strain MEC1, hits give low values 0.874 | locus YBR160W, strain CDC28, hits give low values 0.876 | locus YDL017W, strain CDC7, hits give low values 0.879 | locus YDL028C, strain MPS1, hits give low values 0.885 | locus YDL101C, strain DUN1, hits give low values 0.873 | locus YDL108W, strain KIN28, hits give low values 0.876 | locus YDL132W, strain cdc53, hits give low values 0.87 | locus YDR052C, strain DBF4, hits give low values 0.898 | locus YDR054C, strain cdc34, hits give low values 0.845 | locus YDR226W, strain ADK1, hits give low values 0.857 | locus YFL009W, strain cdc4, hits give low values 0.868 | locus YFL029C, strain CAK1, hits give low values 0.87 | locus YFR003C, strain YPI1, hits give low values 0.874 | locus YFR028C, strain CDC14, hits give low values 0.865 | locus YGR092W, strain DBF2, hits give low values 0.387 | locus YHR030C, strain SLT2, hits give low values 0.75 | locus YIL147C, strain SLN1, hits give low values 0.875 | locus YJL128C, strain PBS2, hits give low values 0.778 | locus YJR016C, strain ILV3, hits give low values 0.882 | locus YKL048C, strain ELM1, hits give low values 0.753 | locus YKL193C, strain SDS22, hits give low values 0.869 | locus YLR113W, strain HOG1, hits give low values 0.698 | locus YMR001C, strain CDC5, hits give low values 0.858 | locus YMR277W, strain FCP1, hits give low values 0.859 | locus YNL006W, strain LST8, hits give low values 0.855 | locus YNL161W, strain CBK1, hits give low values 0.869 | locus YNL207W, strain RIO2, hits give low values 0.861 | locus YNL222W, strain SSU72, hits give low values 0.876 | locus YOL078W, strain AVO1, hits give low values 0.861 | locus YOR329C, strain SCD5, hits give low values 0.881 | locus YPL209C, strain IPL1, hits give low values 0.872 | locus YPL256C, strain CLN2, hits give low values 0.782 | locus YPR025C, strain CCL1, hits give low values 0.884 | locus YPR106W, strain ISR1, hits give low values 0.866 | locus YPR111W, strain DBF20, hits give low values 0.838 | strain NNK1, hits give low values 0.853 | strain TSCII, hits give low values 0.86
inactive: locus YDL214C, strain PRR2, hits give low values 0.792 | locus YDR477W, strain SNF1, hits give low values 0.788 | locus YER123W, strain YCK3, hits give low values 0.799 | locus YER133W, strain GLC7, hits give low values 0.874 | locus YFR019W, strain FAB1, hits give low values 0.88 | locus YGR040W, strain KSS1, hits give low values 0.78 | locus YGR052W, strain FMP48, hits give low values 0.784 | locus YHR079C, strain IRE1, hits give low values 0.813 | locus YHR082C, strain KSP1, hits give low values 0.859 | locus YHR205W, strain SCH9, hits give low values 0.773 | locus YJL095W, strain BCK1, hits give low values 0.756 | locus YJL157C, strain FAR1, hits give low values 0.818 | locus YJR066W, strain TOR1 (second series), hits give low values 0.823 | locus YJR066W, strain TOR1, hits give low values 0.811 | locus YKL067W, strain YNK1, hits give low values 0.788 | locus YKL101W, strain HSL1, hits give low values 0.753 | locus YKL203C, strain TOR2, hits give low values 0.814 | locus YLR133W, strain CKI1, hits give low values 0.79 | locus YLR403W, strain SFP1, hits give low values 0.756 | locus YML070W, strain DAK1, hits give low values 0.809 | locus YMR205C, strain PFK2 (second series), hits give low values 0.772 | locus YNL020C, strain ARK1, hits give low values 0.803 | locus YNL183C, strain NPR1, hits give low values 0.798 | locus YNL307C, strain MCK1 (second series), hits give low values 0.772 | locus YOL136C, strain PFK27, hits give low values 0.772 | locus YOR061W, strain CKA2, hits give low values 0.815 | locus YOR119C, strain RIO1, hits give low values 0.835 | locus YOR231W, strain MKK1, hits give low values 0.788 | locus YPL031C, strain PHO85, hits give low values 0.785 | locus YPL153C, strain RAD53, hits give low values 0.79 | locus YPL204W, strain HRR25, hits give low values 0.773
